Assay results as given in the supplement of paper PMC12808144.
Values without a mark were called inactive.

Key:
Mel-DCC-11 = experiment: cell viability relative to DMSO control (fraction of DMSO control); higher = less cytotoxic, active = 0.5 or less; settings: 1 µM; 120 h
In short: (§1)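 The screen used 384-well plates acoustically pre-spotted with 315 approved anti-cancer drugs from TargetMol, each at 1 µM in duplicate. Into each well went 40 µl of cells, 2500 NHEM-hTERT immortalized melanocytes or 1500 of patient-derived Mel-DCC-11 or its resistant subline Mel-DCC-11-R, and plates were kept 120 h, with the subline also tested alongside 8 µM of its selecting drug. Readout was by ATPlite 1step luminescence. Viability values were normalised to vehicle-treated controls and averaged between duplicates.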

NHEM-hTERT = experiment: as above; settings: 1 µM; 120 h
In short: as §1

Mel-DCC-11-R = experiment: cell viability relative to DMSO control (fraction of DMSO control); higher = less cytotoxic, active = 0.8 or less; settings: 1 µM, 120 h
In short: as §1

Row | Structure (SMILES) | cell viability (Mel-DCC-11) | cell viability (NHEM-hTERT) | cell viability (Mel-DCC-11-R; vemurafenib co-treatment 0 µM) | cell viability (Mel-DCC-11-R; vemurafenib co-treatment 8 µM)
1 | CC(COc1ccccc1)N(CCCl)Cc1ccccc1.Cl (stereo not drawn) [Phenoxybenzamine hydrochloride] | 1.18 | 1.13 | 1 | 1.15
2 | C[C@@H]1O[C@@H](O[C@H]2[C@H](Oc3cc(O)c4c(c3)O[C@H](c3ccc(O)cc3)CC4=O)O[C@H](CO)[C@@H](O)[C@@H]2O)[C@H](O)[C@H](O)[C@H]1O [Naringin] | 0.983 | 0.986 | 1.02 | 1.19
3 | Nc1ccccc1NC(=O)c1ccc(CNC(=O)OCc2cccnc2)cc1 [Entinostat] | 1.48 | 0.554 | 0.989 | 1.01
4 | C#Cc1cccc(Nc2ncnc3cc(OCCOC)c(OCCOC)cc23)c1 [Erlotinib] | 1.26 | 1.02 | 1.03 | 0.732 (active)
5 | Cl.N=c1ccn2c(n1)O[C@H]1[C@H](O)[C@@H](CO)O[C@H]12 [Cyclocytidine hydrochloride] | 0.737 | 0.845 | 0.873 | 0.599 (active)
6 | CC(C)(CO)c1cc2cc(NC(=O)C3(c4ccc5c(c4)OC(F)(F)O5)CC3)c(F)cc2n1C[C@@H](O)CO | 1.01 | 1.06 | 1.18 | 1.07
7 | C=CC(=O)Nc1cc(Nc2nccc(-c3cn(C)c4ccccc34)n2)c(OC)cc1N(C)CCN(C)C.CS(=O)(=O)O [Osimertinib mesylate] | 0.859 | 1.14 | 1.21 | 0.744 (active)
8 | CCCCCCCCCCCCCC(=O)[O-].CCCCCCCCCCCCCC(=O)[O-].N[C@@H]1CCCC[C@H]1N.[Pt+2] [Miriplatin] | 1.11 | 1.03 | 1.04 | 1.03
9 | CC/C(=C(\c1ccc(O)cc1)c1ccc(OCCNC)cc1)c1ccccc1 [(E/Z)-Endoxifen] | 1.05 | 0.88 | 1.15 | 1.14
10 | O=c1[nH]c(=O)n([C@H]2C[C@H](O)[C@@H](CO)O2)cc1/C=C/Br [Brivudine] | 0.776 | 1.08 | 0.809 | 1.12
11 | Nc1nc(F)nc2c1ncn2[C@@H]1O[C@H](COP(=O)(O)O)[C@@H](O)[C@@H]1O [Fludarabine Phosphate] | 1.49 | 1.2 | 1.07 | 1.16
12 | CCOC(=O)c1ccc(C#Cc2ccc3c(c2)C(C)(C)CCS3)nc1 [Tazarotene] | 1.1 | 1.16 | 1.09 | 1.23
13 | Cc1coc2c1C(=O)C(=O)c1c-2ccc2c(C)cccc12 [Tanshinone I] | 0.753 | 0.983 | 1.03 | 0.825
14 | CN(C)C/C=C/C(=O)Nc1cc2c(Nc3ccc(F)c(Cl)c3)ncnc2cc1O[C@H]1CCOC1 [Afatinib] | 0.77 | 1.01 | 1.09 | 0.792 (active)
15 | CN(C)CCOc1ccc(/C(=C(/CCCl)c2ccccc2)c2ccccc2)cc1.O=C(O)CC(O)(CC(=O)O)C(=O)O [Toremifene citrate] | 1.61 | 0.992 | 0.981 | 1.19
16 | COc1cc2c(cc1O)CC[C@@H]1[C@@H]2CC[C@]2(C)[C@@H](O)CC[C@@H]12 [2-Methoxyestradiol] | 0.961 | 0.87 | 1.29 | 0.985
17 | CNC(=O)c1ccc(N2C(=S)N(c3cnc(C#N)c(C(F)(F)F)c3)C(=O)C23CCC3)cc1F [Apalutamide] | 1.18 | 1.01 | 0.958 | 1.1
18 | CCOc1cc2ncc(C#N)c(Nc3ccc(OCc4ccccn4)c(Cl)c3)c2cc1NC(=O)/C=C/CN(C)C [Neratinib] | 1.03 | 0.732 | 1.31 | 0.643 (active)
19 | Nc1nc(Cl)nc2c1ncn2[C@@H]1O[C@H](CO)[C@@H](O)[C@@H]1F [Clofarabine] | 0.59 | 0.53 | 0.91 | 0.67 (active)
20 | COc1cccc2c1C(=O)c1c(O)c3c(c(O)c1C2=O)C[C@@](O)(C(C)=O)C[C@@H]3O[C@H]1C[C@H](N)[C@H](O)[C@H](C)O1.Cl [Daunorubicin hydrochloride] | 0.0325 (active) | 0.363 (active) | 0.0677 (active) | 0.0387 (active)
21 | Nc1nc(=S)c2[nH]cnc2[nH]1 [Thioguanine] | 0.703 | 1.06 | 1.31 | 0.933

Row | Structure (SMILES) | cell viability (Mel-DCC-11) | cell viability (NHEM-hTERT) | cell viability (Mel-DCC-11-R; vemurafenib co-treatment 0 µM) | cell viability (Mel-DCC-11-R; vemurafenib co-treatment 8 µM)
22 | CC1=C(/C=C/C(C)=C/C=C/C(C)=C/C(=O)O)C(C)(C)CCC1 [Tretinoin] | 1.5 | 0.953 | 0.946 | 1.19
23 | Nc1ccn([C@@H]2O[C@H](CO)[C@@H](O)C2(F)F)c(=O)n1 [Gemcitabine] | 0.437 (active) | 0.639 | 0.869 | 0.709 (active)
24 | O=NN(CCCl)C(=O)NC1CCCCC1 [Lomustine] | 1.33 | 0.938 | 0.985 | 1.11
25 | CO[C@H]1C[C@@H]2CC[C@@H](C)[C@@](O)(O2)C(=O)C(=O)N2CCCC[C@H]2C(=O)O[C@H]([C@H](C)C[C@@H]2CC[C@@H](OCCO)[C@H](OC)C2)CC(=O)[C@H](C)/C=C(\C)[C@@H](O)[C@@H](OC)C(=O)[C@H](C)C[C@H](C)/C=C/C=C/C=C/1C [Everolimus] | 1.35 | 0.964 | 1.57 | 0.834
26 | NCCNc1ccc(NCCN)c2c1C(=O)c1ccncc1C2=O.O=C(O)/C=C\C(=O)O.O=C(O)/C=C\C(=O)O [Pixantrone dimaleate] | 1.42 | 0.889 | 1.62 | 0.868
27 | Cn1nnc(-c2ccc(-c3ccc(N4C[C@H](CO)OC4=O)cc3F)cn2)n1 [Torezolid] | 2 | 0.958 | 0.848 | 0.663 (active)
28 | CC=Cc1ccc(OC)cc1 (stereo in doubt) [cis-Anethol] | 1.19 | 0.759 | 1.26 | 0.591 (active)
29 | CS(=O)(=O)c1ccc(C(=O)Nc2ccc(Cl)c(-c3ccccn3)c2)c(Cl)c1 [Vismodegib] | 0.785 | 0.961 | 0.807 | 0.892
30 | CCN(c1cc(-c2ccc(CN3CCOCC3)cc2)cc(C(=O)NCc2c(C)cc(C)[nH]c2=O)c1C)C1CCOCC1 | 1.12 | 0.964 | 0.831 | 0.967
31 | Nc1nc2[nH]nnc2c(=O)[nH]1 [8-Azaguanine] | 1.68 | 1.08 | 1.42 | 1.05
32 | O=c1c(-c2ccc(O)cc2)coc2cc(O)cc(O)c12 [Genistein] | 1.04 | 1.1 | 0.984 | 1.02
33 | Nc1nc(=O)c2c([nH]1)NCC(CNc1ccc(C(=O)N[C@@H](CCC(=O)[O-])C(=O)[O-])cc1)N2C=O.[Ca+2] (stereo partly drawn) [Calcium folinate] | 5.03 | 1.16 | 1.68 | 1.31
34 | NC(=O)c1ncn([C@@H]2O[C@H](CO)[C@@H](O)[C@H]2O)c1N [AICAR (Acadesine)] | 1.34 | 1.06 | 1.12 | 1.21
35 | CCC1(O)C(=O)OCc2c1cc1n(c2=O)Cc2cc3cc(O)ccc3nc2-1 (stereo not drawn) [Hydroxy Camptothecine] | 0.233 (active) | 0.899 | 0.422 (active) | 0.224 (active)
36 | CS(=O)(=O)CCNCc1ccc(-c2ccc3ncnc(Nc4ccc(OCc5cccc(F)c5)c(Cl)c4)c3c2)o1.Cc1ccc(S(=O)(=O)O)cc1.Cc1ccc(S(=O)(=O)O)cc1 [Lapatinib Ditosylate] | – | 1.13 | 1.27 | 0.885
37 | C=CC(=O)Nc1cc(Nc2nccc(-c3cn(C)c4ccccc34)n2)c(OC)cc1N(C)CCN(C)C [Osimertinib] | – | 1.16 | 1.06 | 0.884
38 | COc1c2occc2cc2ccc(=O)oc12 [8-Methoxypsoralen] | – | 1.09 | 1.05 | 1.19
39 | Nc1nc(Cl)nc2c1ncn2[C@H]1C[C@H](O)[C@@H](CO)O1 [Cladribine] | – | 0.592 | 0.977 | 0.722 (active)
40 | COc1ccc(/C=C\c2cc(OC)c(OC)c(OC)c2)cc1OP(=O)([O-])[O-].[Na+].[Na+] [Fosbretabulin Disodium] | – | 0.64 | 0.57 (active) | 0.421 (active)
41 | COc1cc2ncnc(Nc3ccc(F)c(Cl)c3)c2cc1NC(=O)/C=C/CN1CCCCC1 [Dacomitinib] | – | 1.03 | 1.07 | 0.911
